From PMC11006913
Changes are numbered by the printed parent chain.

Key:
Assay in all cases: PBM; 200 nM protein, PBS
Conditions in all cases: dsDNA, one strand shown
[1] = biological target: NKX2-5 (Homo sapiens, UniProt P52952 125-210, R139K)
[2] = biological target: T1, NKX2-4 (Homo sapiens, UniProt Q9H2Z4 175-261, P217L)
T1 sequence: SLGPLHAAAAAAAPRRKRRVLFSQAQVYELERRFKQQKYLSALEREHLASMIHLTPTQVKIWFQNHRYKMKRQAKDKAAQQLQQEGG

[3] = biological target: T2, NKX2-4 (Homo sapiens, UniProt Q9H2Z4 175-261, T231S)
T2 sequence: T1 sequence with L43P, T57S

[4] = biological target: T3, NKX2-4 (Homo sapiens, UniProt Q9H2Z4 175-261)
T3 sequence: T1 sequence with L43P

[5] = biological target: T4, NKX2-6 (Homo sapiens, UniProt A6NCS4 118-204, R150C)
T4 sequence: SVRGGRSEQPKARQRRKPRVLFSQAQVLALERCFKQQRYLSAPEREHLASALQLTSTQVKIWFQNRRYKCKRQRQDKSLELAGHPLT

[6] = biological target: T5, NKX2-6 (Homo sapiens, UniProt A6NCS4 118-204)
T5 sequence: T4 sequence with C33R

[7] = biological target: T6, NKX2-4 (Homo sapiens, UniProt Q9H2Z4 175-261, R246Q)
T6 sequence: T1 sequence with L43P, R72Q

[8] = biological target: T7, NKX2-6 (Homo sapiens, UniProt A6NCS4 118-204, F151L)
T7 sequence: T4 sequence with C33R, F34L

[9] = biological target: NKX2-5 (Homo sapiens, UniProt P52952 125-210)
Sequence of NKX2-5 (Homo sapiens, UniProt P52952 125-210) (P52952 125-210): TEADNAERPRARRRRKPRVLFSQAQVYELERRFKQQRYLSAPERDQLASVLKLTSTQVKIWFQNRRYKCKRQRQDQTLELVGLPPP

[10] = biological target: NKX3-2 (Homo sapiens, UniProt P78367 192-278, P234S)
Sequence of NKX3-2 (Homo sapiens, UniProt P78367 192-278, P234S) (P78367 192-278 P234S): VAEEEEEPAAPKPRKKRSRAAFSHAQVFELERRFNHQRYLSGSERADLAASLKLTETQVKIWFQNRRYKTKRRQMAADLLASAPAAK

[11] = biological target: NKX3-2 (Homo sapiens, UniProt P78367 192-278)
Sequence of NKX3-2 (Homo sapiens, UniProt P78367 192-278) (P78367 192-278): as the sequence (P78367 192-278 P234S) above, with S43P counted along it

[12] = biological target: T8, VENTX (Homo sapiens, UniProt O95231 78-163, R121Q)
T8 sequence: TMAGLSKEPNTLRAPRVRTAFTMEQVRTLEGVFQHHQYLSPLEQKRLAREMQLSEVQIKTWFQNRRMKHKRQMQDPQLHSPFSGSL

[13] = biological target: T9, VENTX (Homo sapiens, UniProt O95231 78-163, Y115F)
T9 sequence: T8 sequence with Y38F, Q44R

[14] = biological target: ALX1 (Homo sapiens, UniProt Q15699 118-204, L144V)
Sequence of ALX1 (Homo sapiens, UniProt Q15699 118-204, L144V) (Q15699 118-204 L144V): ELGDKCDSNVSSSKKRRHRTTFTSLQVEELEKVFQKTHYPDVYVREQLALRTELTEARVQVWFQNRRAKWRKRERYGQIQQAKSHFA

[15] = biological target: ALX1 (Homo sapiens, UniProt Q15699 118-204, L144R)
Sequence of ALX1 (Homo sapiens, UniProt Q15699 118-204, L144R) (Q15699 118-204 L144R): as the sequence (Q15699 118-204 L144V) above, with V27R counted along it

[16] = biological target: ALX1 (Homo sapiens, UniProt Q15699 118-204)
Sequence of ALX1 (Homo sapiens, UniProt Q15699 118-204) (Q15699 118-204): as the sequence (Q15699 118-204 L144V) above, with V27L counted along it

[17] = biological target: HOXB4 (Homo sapiens, UniProt P17483 148-234)
Sequence of HOXB4 (Homo sapiens, UniProt P17483 148-234) (P17483 148-234): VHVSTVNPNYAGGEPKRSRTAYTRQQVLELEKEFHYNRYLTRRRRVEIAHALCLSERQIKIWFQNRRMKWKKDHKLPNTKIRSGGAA

[18] = biological target: HOXB4 (Homo sapiens, UniProt P17483 148-234, V174I)
Sequence of HOXB4 (Homo sapiens, UniProt P17483 148-234, V174I) (P17483 148-234 V174I): as the sequence (P17483 148-234) above, with V27I counted along it

[19] = biological target: T10, VENTX (Homo sapiens, UniProt O95231 78-163)
T10 sequence: T8 sequence with Q44R

[20] = biological target: HOXB9 (Homo sapiens, UniProt P17482 171-250, R186Q)
Sequence of HOXB9 (P17482 171-250 R186Q): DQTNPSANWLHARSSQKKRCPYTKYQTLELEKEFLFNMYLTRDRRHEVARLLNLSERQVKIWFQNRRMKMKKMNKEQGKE

Sequence of NKX2-5 (Homo sapiens, UniProt P52952 125-210, R139K) (P52952 125-210 R139K): as the sequence (P52952 125-210) above, with R15K counted along it

AATAAGTG
binding signal [1]: 12.4 upbm affinity estimate (log intensity, higher = more binding, comparable within an allelic series)
binding signal [2]: 12.4 upbm affinity estimate (log intensity, higher = more binding, comparable within an allelic series)
binding signal [3]: 12.8 upbm affinity estimate (log intensity, higher = more binding, comparable within an allelic series)
binding signal [4]: 12.3 upbm affinity estimate (log intensity, higher = more binding, comparable within an allelic series)
binding signal [5]: 11.8 upbm affinity estimate (log intensity, higher = more binding, comparable within an allelic series)
binding signal [6]: 13.3 upbm affinity estimate (log intensity, higher = more binding, comparable within an allelic series)
binding signal [7]: 12.9 upbm affinity estimate (log intensity, higher = more binding, comparable within an allelic series)
binding signal [8]: 10.7 upbm affinity estimate (log intensity, higher = more binding, comparable within an allelic series)
binding signal [9]: 12.4 upbm affinity estimate (log intensity, higher = more binding, comparable within an allelic series)

ACCACTTA
binding signal [1]: 13.2 upbm affinity estimate (log intensity, higher = more binding, comparable within an allelic series)
binding signal [2]: 12.7 upbm affinity estimate (log intensity, higher = more binding, comparable within an allelic series)
binding signal [3]: 13.1 upbm affinity estimate (log intensity, higher = more binding, comparable within an allelic series)
binding signal [4]: 12.6 upbm affinity estimate (log intensity, higher = more binding, comparable within an allelic series)
binding signal [5]: 12.3 upbm affinity estimate (log intensity, higher = more binding, comparable within an allelic series)
binding signal [6]: 14 upbm affinity estimate (log intensity, higher = more binding, comparable within an allelic series)
binding signal [7]: 13.2 upbm affinity estimate (log intensity, higher = more binding, comparable within an allelic series)
binding signal [8]: 11.4 upbm affinity estimate (log intensity, higher = more binding, comparable within an allelic series)
binding signal [10]: 13.3 upbm affinity estimate (log intensity, higher = more binding, comparable within an allelic series)
binding signal [9]: 13.1 upbm affinity estimate (log intensity, higher = more binding, comparable within an allelic series)
binding signal [11]: 13.3 upbm affinity estimate (log intensity, higher = more binding, comparable within an allelic series)

ACGCGCAG
binding signal [1]: 8.62 upbm affinity estimate (log intensity, higher = more binding, comparable within an allelic series)
binding signal [5]: 9.46 upbm affinity estimate (log intensity, higher = more binding, comparable within an allelic series)
binding signal [9]: 8.69 upbm affinity estimate (log intensity, higher = more binding, comparable within an allelic series)

AATTAGCT
binding signal [1]: 10.5 upbm affinity estimate (log intensity, higher = more binding, comparable within an allelic series)
binding signal [12]: 11.7 upbm affinity estimate (log intensity, higher = more binding, comparable within an allelic series)
binding signal [13]: 11.4 upbm affinity estimate (log intensity, higher = more binding, comparable within an allelic series)
binding signal [14]: 11.5 upbm affinity estimate (log intensity, higher = more binding, comparable within an allelic series)
binding signal [15]: 11.1 upbm affinity estimate (log intensity, higher = more binding, comparable within an allelic series)
binding signal [16]: 12.1 upbm affinity estimate (log intensity, higher = more binding, comparable within an allelic series)
binding signal [9]: 10.6 upbm affinity estimate (log intensity, higher = more binding, comparable within an allelic series)

CCGGAGCC
binding signal [1]: 8.82 upbm affinity estimate (log intensity, higher = more binding, comparable within an allelic series)
binding signal [2]: 9.74 upbm affinity estimate (log intensity, higher = more binding, comparable within an allelic series)
binding signal [3]: 9.52 upbm affinity estimate (log intensity, higher = more binding, comparable within an allelic series)
binding signal [4]: 9.71 upbm affinity estimate (log intensity, higher = more binding, comparable within an allelic series)
binding signal [7]: 9.5 upbm affinity estimate (log intensity, higher = more binding, comparable within an allelic series)
binding signal [10]: 10.4 upbm affinity estimate (log intensity, higher = more binding, comparable within an allelic series)
binding signal [9]: 8.87 upbm affinity estimate (log intensity, higher = more binding, comparable within an allelic series)
binding signal [11]: 10.4 upbm affinity estimate (log intensity, higher = more binding, comparable within an allelic series)

ACGGCTGG
binding signal [1]: 8.82 upbm affinity estimate (log intensity, higher = more binding, comparable within an allelic series)
binding signal [17]: 7.57 upbm affinity estimate (log intensity, higher = more binding, comparable within an allelic series)
binding signal [18]: 7.93 upbm affinity estimate (log intensity, higher = more binding, comparable within an allelic series)
binding signal [9]: 8.82 upbm affinity estimate (log intensity, higher = more binding, comparable within an allelic series)

GTACTTAA
binding signal [1]: 13.1 upbm affinity estimate (log intensity, higher = more binding, comparable within an allelic series)
binding signal [2]: 12.8 upbm affinity estimate (log intensity, higher = more binding, comparable within an allelic series)
binding signal [3]: 13.2 upbm affinity estimate (log intensity, higher = more binding, comparable within an allelic series)
binding signal [4]: 12.6 upbm affinity estimate (log intensity, higher = more binding, comparable within an allelic series)
binding signal [5]: 12 upbm affinity estimate (log intensity, higher = more binding, comparable within an allelic series)
binding signal [6]: 13.9 upbm affinity estimate (log intensity, higher = more binding, comparable within an allelic series)
binding signal [7]: 13.3 upbm affinity estimate (log intensity, higher = more binding, comparable within an allelic series)
binding signal [8]: 11.2 upbm affinity estimate (log intensity, higher = more binding, comparable within an allelic series)
binding signal [10]: 12.7 upbm affinity estimate (log intensity, higher = more binding, comparable within an allelic series)
binding signal [9]: 12.9 upbm affinity estimate (log intensity, higher = more binding, comparable within an allelic series)
binding signal [11]: 12.8 upbm affinity estimate (log intensity, higher = more binding, comparable within an allelic series)

CGGGCTCC
binding signal [1]: 8.64 upbm affinity estimate (log intensity, higher = more binding, comparable within an allelic series)
binding signal [17]: 6.66 upbm affinity estimate (log intensity, higher = more binding, comparable within an allelic series)
binding signal [12]: 7.54 upbm affinity estimate (log intensity, higher = more binding, comparable within an allelic series)
binding signal [19]: 6.97 upbm affinity estimate (log intensity, higher = more binding, comparable within an allelic series)
binding signal [13]: 7.32 upbm affinity estimate (log intensity, higher = more binding, comparable within an allelic series)
binding signal [18]: 6.92 upbm affinity estimate (log intensity, higher = more binding, comparable within an allelic series)
binding signal [6]: 9.11 upbm affinity estimate (log intensity, higher = more binding, comparable within an allelic series)
binding signal [20]: 7.82 upbm affinity estimate (log intensity, higher = more binding, comparable within an allelic series)
binding signal [8]: 9.07 upbm affinity estimate (log intensity, higher = more binding, comparable within an allelic series)
binding signal [9]: 8.58 upbm affinity estimate (log intensity, higher = more binding, comparable within an allelic series)

ACCCGGGC
binding signal [1]: 8.96 upbm affinity estimate (log intensity, higher = more binding, comparable within an allelic series)
binding signal [9]: 8.92 upbm affinity estimate (log intensity, higher = more binding, comparable within an allelic series)
